# Test results reported in PubChem BioAssay (NCI).
# Values joined by “and” are separate entries in the source; they are usually repeats but may differ in a detail not shown here. Equal values may be shown once. Compounds without any hit were thinned out: in the full panel of roughly 83,000, 20% have a hit.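 Treatment: one concentration, 48 hours, 96-well format. Scoring: percent growth, with anything below 10 considered active.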 Values without a mark were called inactive. Active and inactive are the calls of the source.
# Test system: HL-60(TB) leukemia
# Test: NCI-60 one-dose screen, 48 h (100 = growth as untreated, 0 = no growth, -100 = all killed)
# Details: 10 µM unless noted
row,SMILES,growth
1,O=C1C[C@@H]2/C(=C(O)\C=C\c3ccccc3)C(=O)C=C[C@@H]2O1,13.3%
2,S=C(NCc1ccc2c(c1)OCO2)N1CCN(c2ncnc3c2oc2ccccc23)CC1,19.7%
3,O=C(Nc1nc(-c2ccccc2Cl)cs1)c1cc(-c2ccccc2)nc2ccc(Cl)cc12,-3.8% (active)
4,O=CC(O)C(O)C(O)CO (stereo unspecified),130% and 91.5%
5,CCOC(=O)c1sc(Nc2ccc(Cl)cc2)nc1C,27.2%
6,COc1ccc(C2SC(C)C(=O)N2CCc2cccs2)cc1OC (stereo unspecified),74.5%
7,Cc1nnc(NS(=O)(=O)c2ccc(N=Nc3ccc(N)nc3N)cc2)s1,98.4% and 98.2%
8,CC(=O)[C@H]1CCC/C=C/[C@@H]2C[C@H](O)C[C@H]2[C@H](O)/C=C/C(=O)O1,-54.4% (active)
9,Cc1ccncc1NC=O,105%
10,CCc1c(C)c2cc3nc(NCc4ccccc4)oc3c(C)c2oc1=O,80.6%
11,Cc1ccc(-c2cn(C/C=C3\C=CN(S(=O)(=O)c4ccccc4)CC3)nn2)cc1,105%
12,CCOC(=O)c1cc(C(=O)c2ccc(OC)c(OC)c2)n2ccncc12,92%
13,COc1ccc(-c2cc(NC(=O)Nc3ccc(O)cc3)no2)cc1,26.4%
14,O=[N+]([O-])c1ccc(N/N=C/c2c(O)ccc3ccccc23)nc1,9.55% (active)
15,Cc1cc(Cl)c2c(Cl)ccc(Cl)c2n1,96.2%
16,O=S(=O)(Nc1cc(Br)c(O)c2ccccc12)c1ccc(F)cc1,-26.9% (active)
